A selection: hits, their analogues and other compounds. The true share with any hit is near 2.5%.
UBC13 polyUb – inhibitors of human UBC13 polyubiquitin chain formation; TR-FRET; inhibition, % at 20 µM; 330,000 tested, 0.47% active; AID 485273; in the data active = inhibition above about 45%, passing the limit was not always enough; inconclusive = no clear call, values can overlap the other calls
Target sequence (P61088 whole entry, looked up): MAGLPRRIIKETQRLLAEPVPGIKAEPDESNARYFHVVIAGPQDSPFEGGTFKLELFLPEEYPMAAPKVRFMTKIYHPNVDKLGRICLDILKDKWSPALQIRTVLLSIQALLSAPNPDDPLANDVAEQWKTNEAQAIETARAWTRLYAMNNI
MEKK2 WT-MEK5 – raises or lowers MEK5 binding to wildtype human MEKK2 PB1 domain. Q9Y2U5. bead flow cytometry, Alexa488-MEK5 binding to MEKK2 WT; actives lie on both sides. binding response (% of control), % at 10 µM. 290,000 tested, 1.1% active; in the data active = binding response below about 67% or above about 130%; inconclusive = no clear call, values can overlap the other calls; inactive = in between
MEKK3 PB1 HTS – modulators (inhibitors or enhancers) of MEK5 binding to human MEKK3 PB1 domain; binding response (% of control), % at 10 µM; 290,000 tested, 1.4% active; bead-based flow cytometry, Alexa488-MEK5 binding to MEKK3; actives lie on both sides; 0 = blocked by unlabeled MEK5, 100 = vehicle;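 active = binding response more than 3 SD above or below the average of its plate-row segment, actives on both sides; inconclusive = wells at one plate position flagged as instrument error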;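 note: Alexa488 bead fluorescence after subtracting the streptavidin-only scavenger bead signal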
MEKK2mut PB1 HTS – signal of MEK5 binding to mutant human MEKK2 PB1 domain. bead flow cytometry, Alexa488-MEK5 binding to MEKK2 mutant. percent response, % at 10 µM. 290,000 tested, 0.35% active. AID 1530; in the data active = percent response above about 24%, passing the limit was not always enough
Rce1 inh – inhibitors of yeast Ras-converting enzyme. Q03530. yeast membranes, quenched prenylated peptide cleavage fluorescence. calls only. 290,000 tested, 0.27% active. AID 2563;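 active = fall in fluorescence gain of 50% or more versus controls, with final raw signal at or below 3038400; inconclusive = same 50% fall but final raw signal above 3038400; inactive = fall in fluorescence gain under 50%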
Target sequence (Q03530 whole entry, looked up): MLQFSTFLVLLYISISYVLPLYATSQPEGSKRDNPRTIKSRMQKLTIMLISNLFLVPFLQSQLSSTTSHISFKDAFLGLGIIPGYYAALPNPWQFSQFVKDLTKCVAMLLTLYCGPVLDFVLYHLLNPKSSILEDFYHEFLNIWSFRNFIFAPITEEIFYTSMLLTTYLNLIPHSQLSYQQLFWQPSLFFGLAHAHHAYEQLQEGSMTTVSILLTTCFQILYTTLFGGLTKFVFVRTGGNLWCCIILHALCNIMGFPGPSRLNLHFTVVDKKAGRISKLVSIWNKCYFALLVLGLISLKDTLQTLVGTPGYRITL
MEKK2wt confirm – raises or lowers MEK5 binding to wildtype human MEKK2, retest; shares compounds with MEKK3 PB1 HTS; bead flow cytometry, Alexa488-MEK5 binding to MEKK2 WT; actives lie on both sides; binding response (% of control), % at 10 µM; 5,900 tested, 2.4% active; in the data active = binding response below about 16% or above about 210%; inactive = in between
MEKK2mut confirm – signal of MEK5 binding to mutant human MEKK2, retest | shares compounds with MEKK3 PB1 HTS | bead flow cytometry, Alexa488-MEK5 binding to MEKK2 mutant | percent response, % at 10 µM | 5,900 tested, 2% active | AID 1893; in the data active = percent response mostly above about 71%, no sharp cut-off; inactive = mostly below about 38%;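 note: higher means compound restores mutant binding toward wildtype level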
MEKK3 confirm – confirmation of inhibitors of MEK5 binding to human MEKK3. 5,900 tested, 1.8% active. bead flow cytometry, Alexa488-MEK5 binding to MEKK3; hits give low values. binding response (% of control), % at 10 µM. shares compounds with MEKK3 PB1 HTS;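 active = binding response below 72% of control, or above a set upper limit, though filed actives all read lower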;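 note: lower values mean stronger disruption of MEK5 binding to MEKK3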
Of the large screens only hits and unclear results are named; the others gave an inactive call (follow-up assays come after a bar, where shown); [ ] = another dose, or the depositor's remark.

CCC(CC)NC(=O)Cc1ccc(F)cc1	none
Cc1ccc(-n2nnc3c(=O)n(Cc4ccccn4)cnc32)cc1C	MEKK2mut PB1 HTS 175 | MEKK2wt confirm inactive | MEKK2mut confirm inactive | MEKK3 confirm inactive
CCOC(=O)C[N+]1(C)CCN(C(C)=O)CC1	none
CC(NC(=O)NC1CCCCC1)C(c1cccs1)N1CCN(Cc2ccccc2)CC1 (stereo unspecified)	none
C#CCOCCOCCOCCNc1nc(N2CCN(C(=O)Cn3cc(CCCCN)nn3)CC2)nc(N2CCN(C(=O)Cn3cc(CC(C)O)nn3)CC2)n1 (stereo unspecified)	none
Cc1ccc2c(C)c(C(=O)N3CCCCC3CO)oc2c1C (stereo unspecified)	none
CC(=O)N1CCc2cc(S(=O)(=O)CCC(=O)N3CCC(C)CC3)ccc21	none
COc1cc(C(=O)NC(=S)Nc2ccc([N+](=O)[O-])cc2C)cc(OC)c1OC	none
CCN(CC)CCCNC(=O)c1cc2c(=O)n(C)c3ccccc3c2n1C	none
Cc1ccc(CCN2CC(C(=O)NCCN3CCCCCC3)CC2=O)cc1 (stereo unspecified)	MEKK2 WT-MEK5 161, MEKK2mut PB1 HTS 62 | MEKK2wt confirm inactive | MEKK2mut confirm 72 | MEKK3 confirm inactive
CC(Sc1cccc[n+]1[O-])C(=O)NC1CCCCC1C (stereo unspecified)	none (no result: MEKK2 WT-MEK5, MEKK3 PB1 HTS, MEKK2mut PB1 HTS, Rce1 inh)
COc1ccc(C(C(N)=O)c2ncc(C(F)(F)F)cc2Cl)cc1 (stereo unspecified)	MEKK3 PB1 HTS 150.0 (no result: Rce1 inh) | MEKK2wt confirm inactive | MEKK2mut confirm inactive | MEKK3 confirm inactive
CC(NCC(O)COCCC12CC3CC(CC(C3)C1)C2)c1ccccc1 (stereo unspecified)	MEKK2 WT-MEK5 139 | MEKK2wt confirm inactive | MEKK2mut confirm inactive | MEKK3 confirm inactive
C=CCn1c(=O)c2c(nc3n2CCN3c2cccc(Cl)c2C)n(C)c1=O	none
Cc1cccc(C)c1NC(=O)C1(N(Cc2ccco2)C(=O)CC2NC(=O)NC2=O)CCCC1 (stereo unspecified)	MEKK2 WT-MEK5 3.0[inhibitor], MEKK3 PB1 HTS 3.0[inhibitor] | MEKK2wt confirm inactive | MEKK2mut confirm inactive | MEKK3 confirm inactive
COc1ccc(OCC(=O)Nc2ccccc2OC)cc1	none
COc1ccccc1C1CC(=O)NC(C)=C1C(=O)OC(C)C (stereo unspecified)	MEKK3 PB1 HTS 49[inhibitor] (no result: Rce1 inh) | MEKK2wt confirm inactive | MEKK2mut confirm inactive | MEKK3 confirm inactive
Cc1nn(CCC(=O)NNC(=S)Nc2ccc(F)cc2)c(C)c1Br	MEKK3 PB1 HTS 129 | MEKK2wt confirm inactive | MEKK2mut confirm inactive | MEKK3 confirm inactive
CCOc1ccc(C(=O)OCCN(CC)CC)cc1	none
CCn1c(-c2ccccc2Cl)nn(CC(=O)Nc2ccc(OC)cc2)c1=S	none
COc1ccc(/C=N/NC(=S)Nc2cccc(C(=O)O)c2)cc1	none
C=C(C)c1cc2c(ccc3ccc(=O)oc32)o1	none (no result: MEKK2 WT-MEK5, MEKK3 PB1 HTS, MEKK2mut PB1 HTS, Rce1 inh)
CNC(=O)N(C1=NCCCCC1)c1ccc(Br)cc1	MEKK3 PB1 HTS 129 | MEKK2wt confirm inactive | MEKK2mut confirm inactive | MEKK3 confirm inactive
O=C(NCC(c1ccc(F)cc1)N1CCOCC1)c1ccco1 (stereo unspecified)	none (no result: MEKK2 WT-MEK5, MEKK3 PB1 HTS, MEKK2mut PB1 HTS)
CSc1ccc(-c2sc(Nc3ccccc3)n[n+]2-c2ccccc2)cc1	MEKK2 WT-MEK5 148 | MEKK2wt confirm inactive | MEKK2mut confirm inactive | MEKK3 confirm inactive
O=C(NCCCN1CCOCC1)C(=O)N/N=C/c1ccc2c(c1)OCO2	none
CCS(=O)(=O)Nc1cccc(C2=NN(S(=O)(=O)c3ccc(F)cc3)C(c3cccs3)C2)c1 (stereo unspecified)	none
Cc1ccc(C)c(NC(=O)CCn2nc(C)cc2C)c1	none
CCOC(=O)c1cc(NC(=O)c2ccco2)ccc1N1CCOCC1	MEKK2 WT-MEK5 35[inhibitor], MEKK3 PB1 HTS 27[inhibitor] | MEKK2wt confirm inactive | MEKK2mut confirm inactive | MEKK3 confirm inactive
Cc1c(C(=O)OC(C)C)sc(N)c1C(=O)OC(C)C	MEKK3 PB1 HTS 131 | MEKK2wt confirm inactive | MEKK2mut confirm inactive | MEKK3 confirm inactive
Fc1ccccc1N1CCN(C(c2ccncc2)c2nnnn2C2CCCC2)CC1 (stereo unspecified)	MEKK3 PB1 HTS 77[inhibitor] | MEKK2wt confirm inactive | MEKK2mut confirm inactive | MEKK3 confirm inactive
CC(C(=O)NCc1cccnc1)N1C(=O)c2ccccc2C1=O (stereo unspecified)	MEKK3 PB1 HTS 126.0 | MEKK2wt confirm inactive | MEKK2mut confirm inactive | MEKK3 confirm inactive
CC[n+]1c(/C=C/c2c[nH]c3ccccc23)ccc2cc(C)ccc21	MEKK2mut PB1 HTS 119 (no result: MEKK2 WT-MEK5, Rce1 inh) | MEKK2wt confirm inactive | MEKK2mut confirm inactive | MEKK3 confirm inactive
Cc1cc(NC(=O)CSc2nnc(N)s2)c([N+](=O)[O-])cc1C	MEKK3 PB1 HTS 65[inhibitor] | MEKK2wt confirm inactive | MEKK2mut confirm inactive | MEKK3 confirm inactive
COCCN(C(=S)Nc1cccc(C)c1)C(C)c1cccs1 (stereo unspecified)	none
CN(C)CCNC(=O)c1cc2c(s1)-c1ccccc1OC2	MEKK2mut PB1 HTS 24 | MEKK2wt confirm inactive | MEKK2mut confirm inactive | MEKK3 confirm inactive
O=C(O)Cn1c(-c2cscn2)nc2ccccc21	MEKK3 PB1 HTS 123 | MEKK2wt confirm inactive | MEKK2mut confirm inactive | MEKK3 confirm inactive
Cc1cccc(NC(=O)COC(=O)Cc2cccc(C(F)(F)F)c2)c1C	MEKK3 PB1 HTS 145 (no result: Rce1 inh) | MEKK2wt confirm inactive | MEKK2mut confirm inactive | MEKK3 confirm inactive
CCN(CC)c1ccc(/C=N/NC(=O)C(O)(c2ccccc2)c2ccccc2)o1	MEKK3 PB1 HTS 75[inhibitor], Rce1 inh active | MEKK2wt confirm inactive | MEKK2mut confirm inactive | MEKK3 confirm inactive
CCS(=O)(=O)N1CCN(c2ccc(S(=O)(=O)N3CCOCC3)cc2)CC1	MEKK3 PB1 HTS 48[inhibitor] | MEKK2wt confirm inactive | MEKK2mut confirm inactive | MEKK3 confirm inactive
COc1ccccc1Oc1nc([N+](=O)[O-])nn1CC(N)=O	none
C#CCOCCOCCOCCNc1nc(N2CCN(C(=O)[C@H](CCC(=O)O)n3cc(CN)nn3)CC2)nc(N2CCN(C(=O)[C@H](CCCCN)n3cc([C@@H](N)CC(N)=O)nn3)CC2)n1	none (no result: MEKK2 WT-MEK5, MEKK3 PB1 HTS, MEKK2mut PB1 HTS, Rce1 inh)

High-throughput results: PubChem, several laboratories
